The values below come from article PMC13494018.

Sequences and labels used below:
B1: design_391_ca6baf5d-2451-47ba-bffc-fc886679966a_164_dldesign_0_cycle1_af2pred (protein)
chain: AGKVGELAAETLKVAAEARRVAAELPEIREEVTARTSRLVAEAFRAALSGTDEDTAKRALEELKRLLEEARELLEEA
B2: Pdl1_binder_AF2_65 (protein)
chain: ETVRVDATTKETALALMEMGEKAGLKVVIGLTSKEDAEEVAEIAKKKGKFEVFHI
B3: design_391_ca6baf5d-2451-47ba-bffc-fc886679966a_175_dldesign_0_cycle1_af2pred (protein)
chain: DEKLKKAEELAKQAAKATLTPTGKAEFDKLANEAMKLVSQLFKEDPAKGQKAAKALSEAIDQAKANAALAAAAA
B4: Pdl1_binder_AF2_86 (protein)
chain: MRLTIGIAETEEEAEELARRFREEGVEDFVVVTDLEEAVAIAREAGVPTTILAPKGFDTKALLKAAMELNEAGIPTSVQHIP
B5: design_391_ca6baf5d-2451-47ba-bffc-fc886679966a_219_dldesign_0_cycle1_af2pred (protein)
chain: AEAERRREEVIREAREAAERLREAGREASPELRALAEATAQTVLLLVEGGEANSPELGLRVAERALELARRTLEEVRAG
B6: Pdl1_binder_AF2_87 (protein)
chain: ERREELEAIAKATESLAELLELGEKDPEVRKAALRAAQIVAERLAERAEELGAEEAAELLRKAAEDPENALRYVREAAEKLRAEAEAL
B7: Pdl1_binder_AF2_93 (protein)
chain: REEKIEKVREAAEEAKKAGAIEDYEIEGDEVKFYRKDWKPESLLIVMKAAQVAALEGFKPTIVKS
B8: Pdl1_binder_AF2_52 (protein)
chain: IKEKIEELEKKAEEEVEEAKKLDKEEANKKLNKLSTEIYIEAIQVNDEEFRKKAVEILTKIAKESKELGLEEAEKAASSFAEELKEKL
B9: design_391_ca6baf5d-2451-47ba-bffc-fc886679966a_1257_dldesign_0_cycle1_af2pred (protein)
chain: SAAAAAAARAAKAAADAEQLKALGDAAIAQLAADPSMAPQARAVAAMARAAAEGYAADPATAAAAEAARATAERVAAAAAAAA
B10: design_391_ca6baf5d-2451-47ba-bffc-fc886679966a_294_dldesign_0_cycle1_af2pred (protein)
chain: AAEEAAEKAVEEAEKALEKAKAHLAKYPDSLAAKAAVALAKTMLAAAKEVAEEGNLEELERTLESVRKATEEMDKLLAADEAAAA
B11: Pdl1_binder_AF2_92 (protein)
chain: PKVVVEADTEEEAEKMAKKFREMGAEAEIEGKTVVATSDSEELIKLIAVIARDRGLKAEVIP
B12: design_391_ca6baf5d-2451-47ba-bffc-fc886679966a_1527_dldesign_0_cycle1_af2pred (protein)
chain: AEERAEEVRRRAEELRARALALIAEDPGAGMAYAVEAARELSEYGRAHPEVAEAAGEAANDVLSAASRAAMAVYAA
B13: design_391_ca6baf5d-2451-47ba-bffc-fc886679966a_1195_dldesign_0_cycle1_af2pred (protein)
chain: SLYDEALKYAMQAANLGYEADPELAKKLRQAAIALAQGKIDEAIALLKEAKELAKKYPEKEPEIKELIDKAIELANKIK
B14: design_391_ca6baf5d-2451-47ba-bffc-fc886679966a_1141_dldesign_0_cycle1_af2pred (protein)
chain: APAAATARAVGKRAQAAAKKLAKAGTKEVAKEAKKLAEKAKELEKEAIANAADTAVSGAKILEILKLLDEANKLLKKY
B15: Pdl1_binder_AF2_64 (protein)
chain: EEEEKKEKANLLRVEAAQKLSLVAEALPEVREKALEAIRKIFDKETIEEGVELAREIAERVAAEGTEEQARLAREAVEKAEEALKLEK
B16: design_391_ca6baf5d-2451-47ba-bffc-fc886679966a_1193_dldesign_0_cycle1_af2pred (protein)
chain: AAARQAALLAQAEALRAQAVALADGTAEEQQALLQQIVDLAQAHPDMSPETWAALNAALAAASSAYIRAARA
B17: design_391_ca6baf5d-2451-47ba-bffc-fc886679966a_1360_dldesign_0_cycle1_af2pred (protein)
chain: DYTERAKAALKSAIENMAKAAIEAAKEDAEKGKEKLKQLKELSEQMIAIAASLDPALAKEIKAYAEEQIKKVEEAIKKAK
B18: design_391_ca6baf5d-2451-47ba-bffc-fc886679966a_926_dldesign_0_cycle1_af2pred (protein)
chain: AEAAAQKALATAMAKALKKRGEELLKEAKTASAEEAKKLLDNFVKLGEVLAAGAPPEVGAEVKAATEKYSAEMQAVIDAKAA
B19: Pdl1_binder_AF2_72 (protein)
chain: DEMDKLKVEAMKYGSKAIKIASEKDEELAERAAEALSLAMTDPEKGAKELRKIAEELEEKGLPEAAEYLRKAADYFERYAKLLKE
B20: Pdl1_binder_AF2_79 (protein)
chain: KREEALRKAAEAAVKAMEMAKKASDEAKVEIMEHFSRAMRAIKEGDFEEAIRHLRKAAEVAEEKVGKEVGEFIREAAREVERIA
B21: Pdl1_binder_AF2_66 (protein)
chain: REQIYEQFLELAKAEAREFPGVVDVSREGDTLIVTTKTEEAAKEFEKRLQPIADSVGVKLETKVA
B22: design_391_ca6baf5d-2451-47ba-bffc-fc886679966a_1188_dldesign_0_cycle1_af2pred (protein)
chain: AAAEEIAARNGEALARQAAAASPEDAAAIAENALQMARASPLFAPAARKAVEAAAETIAKEDPERGEALLREGLAAVEAIEA
B23: design_391_ca6baf5d-2451-47ba-bffc-fc886679966a_1281_dldesign_0_cycle1_af2pred (protein)
chain: AAQEVQERAREVAARAEALAAAAAADPAAARLARSAAHFARLAAELAPTDLPLAQQALEVAESLLAEAEALLAARRA
B24: Pdl1_binder_AF2_61 (protein)
chain: MYVVVAKGTEQQAKLFALIARDRGHEAEVEGDTAVVKTDDLEEAEKLAELARELGMEAEVIE
B25: design_391_ca6baf5d-2451-47ba-bffc-fc886679966a_158_dldesign_0_cycle1_af2pred (protein)
chain: AEEKRKKAQELYEKAIAEAKELAKKGDIGALLKVTMDAAKEILELDPSLEPLAEALRKQGTALAQEAIAAAIAAAA
B26: Pdl1_binder_AF2_85 (protein)
chain: EARELVKEAVEKFEKAAEEALKDFEKAEKLAKEALEKLYEAAKLDPSLRPVYQEAALHLVKALAHDDDPEKASEELKKAAEVAKKELE
B27: design_391_ca6baf5d-2451-47ba-bffc-fc886679966a_1313_dldesign_0_cycle1_af2pred (protein)
chain: MEEARRRAEELLRRVRELAARAAKAAAAGDVAEAQRLLAEALEALAELSRLGREVGPEGRELVREGNRAVAAAARAALAAARAA
B28: Pdl1_binder_AF2_73 (protein)
chain: DEARDEAITELMLVASRALKAGPALAEAVELLLEAIHLAVEGRLEEAAELAERAAELAREAGDEEVAEEAERAAELARRAAEEEE
B29: Pdl1_binder_AF2_76 (protein)
chain: MYEVVIEGEKSVAEFIKLIAEQLGAEAEVEGDKAVIRTERREDAERLAEAAKRFGAEAEVRE
B30: design_391_ca6baf5d-2451-47ba-bffc-fc886679966a_707_dldesign_0_cycle1_af2pred (protein)
chain: AEEEERERRAEEVRRWAEERAAQARALAAQDPQAGLALALEAMEELRELRERDPAVAEAAREGEQLMAEIAAQAAKAATA
B31: design_391_ca6baf5d-2451-47ba-bffc-fc886679966a_866_dldesign_0_cycle1_af2pred (protein)
chain: SMEEEKKKEAEKKAQSYLKSVEVWATATISAIAQGVVGAQMLANLKKKSEEAIKKLKELGTEEGKKAAEKVKAYLAKAEAAA
B32: design_391_ca6baf5d-2451-47ba-bffc-fc886679966a_888_dldesign_0_cycle1_af2pred (protein)
chain: AAAAAAAAAAAAAAAAALARAEELAAAASPEVRALIEAHGIAGRIMFMYTLGARAAAADPARGAELLADARALLAAAQAASRAA
B33: design_391_ca6baf5d-2451-47ba-bffc-fc886679966a_1034_dldesign_0_cycle1_af2pred (protein)
chain: ADAAAQALSQAFELAAQALTKTGSDEANAALQAVTRAMADPAKLPEAIAAAKKAAAAYPEVKALMDQAIKELEKAAELAKAA
B34: Pdl1_binder_AF2_95 (protein)
chain: LEEERREFEEVLERLLEVAEEDPEVRERAEEMVRRAREVAEREGVAAGAAEAAVGALRIASEASEEVRKRYLELASELQAIGQRVVRA
B35: design_391_ca6baf5d-2451-47ba-bffc-fc886679966a_206_dldesign_0_cycle1_af2pred (protein)
chain: DWQAVALQAAEAAAQAAKEDPENAALFNEAAHLLLLAVARPETALELTEKALKLAEKAAKTGSELAKKAYELTKEALELLKAA
B36: design_391_ca6baf5d-2451-47ba-bffc-fc886679966a_968_dldesign_0_cycle1_af2pred (protein)
chain: AAAQQQLRDQARKLLEQAAKRAKEAGNEEAAKEAKEAAKLLKEGGSLGEAAVEASRAHAAAVRFGDEETAALAQAALKLLSQAA
B37: Pdl1_binder_AF2_91 (protein)
chain: DEKFKKIKKMAKVFSESTGKEIEVEKKGDEFIITAKDADEATYQAAKLLKARAEDLGVKARFKEA
B38: design_391_ca6baf5d-2451-47ba-bffc-fc886679966a_1483_dldesign_0_cycle1_af2pred (protein)
chain: SEAAAKEKKAIEAIKKAAADAEAMLQSLIAAGMPAANARAVVTTMTTAARTAAKEAGTEAAKKAAKEAIAKIEAAGKAAEAQLAAQAA

A number with no mark means an inactive call. How the calls were made is not given here.

Sequence of control:Baker_PD-L1, Q9NZQ7 (Q9NZQ7 whole entry): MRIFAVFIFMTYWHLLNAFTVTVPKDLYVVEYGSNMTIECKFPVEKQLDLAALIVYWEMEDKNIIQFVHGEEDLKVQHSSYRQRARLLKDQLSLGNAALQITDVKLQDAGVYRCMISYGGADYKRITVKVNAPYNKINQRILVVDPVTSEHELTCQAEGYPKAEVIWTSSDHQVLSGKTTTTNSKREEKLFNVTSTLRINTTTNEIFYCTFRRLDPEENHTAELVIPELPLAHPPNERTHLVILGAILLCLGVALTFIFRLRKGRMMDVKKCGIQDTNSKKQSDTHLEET

In the first test the target is CD276, Q5ZPR3.
Sequence of CD276, Q5ZPR3 (Q5ZPR3 whole entry): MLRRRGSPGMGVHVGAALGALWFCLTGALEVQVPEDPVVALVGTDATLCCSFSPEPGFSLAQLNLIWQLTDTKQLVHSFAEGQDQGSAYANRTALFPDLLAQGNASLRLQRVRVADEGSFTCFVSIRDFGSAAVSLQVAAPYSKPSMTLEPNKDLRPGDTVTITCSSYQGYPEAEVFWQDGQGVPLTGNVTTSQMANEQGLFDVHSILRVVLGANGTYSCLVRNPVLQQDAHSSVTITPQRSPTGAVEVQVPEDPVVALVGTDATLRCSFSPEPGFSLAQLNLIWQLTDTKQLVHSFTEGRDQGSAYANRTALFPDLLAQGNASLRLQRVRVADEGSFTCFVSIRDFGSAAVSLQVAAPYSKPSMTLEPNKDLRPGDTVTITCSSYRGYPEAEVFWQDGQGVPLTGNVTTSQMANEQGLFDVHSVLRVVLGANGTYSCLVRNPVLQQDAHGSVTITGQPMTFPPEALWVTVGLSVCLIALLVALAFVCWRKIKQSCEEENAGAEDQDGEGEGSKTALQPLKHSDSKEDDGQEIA
Consider B1, for which the “binding in a display sort” value was “not found”.

With B3, the “binding in a display sort” value was “not found”.

Consider B5, for which the “binding in a display sort” value was “not found”.

Regarding B9, the “binding in a display sort” value is “not found”.

Turning to B10, the “binding in a display sort” value is “not found”.

B12: the “binding in a display sort” value was “not found”.

Turning to B13, the “binding in a display sort” value is “not found”.

For the molecule B14, the “binding in a display sort” value is “not found”.

B16: the “binding in a display sort” value was “not found”.

As to B17, the “binding in a display sort” value is “not found”.

For B18, the “binding in a display sort” value is “not found”.

In the case of B22, the “binding in a display sort” value is “not found”.

Regarding B23, the “binding in a display sort” value was “not found”.

As for B25, the “binding in a display sort” value is “not found”.

Consider B27, for which the “binding in a display sort” value was “not found”.

For the molecule B30, the “binding in a display sort” value is “not found”.

For B31, the “binding in a display sort” value was “not found”.

With B32, the “binding in a display sort” value is “not found”.

B33: the “binding in a display sort” value is “not found”.

B35: the “binding in a display sort” value is “not found”.

Regarding B36, the “binding in a display sort” value was “not found”.

As to B38, the “binding in a display sort” value was “not found”.

Another test has as its target control:Baker_PD-L1, Q9NZQ7.
Consider B2, for which the “binding in a display sort” value is “not found”.

Regarding B4, the “binding in a display sort” value was “not found”.

For the molecule B6, the “binding in a display sort” value was “not found”.

For the molecule B7, the “binding in a display sort” value is “not found”.

In the case of B8, the “binding in a display sort” value was “not found”.

Turning to B11, the “binding in a display sort” value is “not found”.

For B15, the “binding in a display sort” value is “not found”.

On to B19, for which the “binding in a display sort” value is “not found”.

For B20, the “binding in a display sort” value is “not found”.

Turning to B21, the “binding in a display sort” value is “not found”.

On to B24, for which the “binding in a display sort” value is “not found”.

As to B26, the “binding in a display sort” value is “not found”.

With B28, the “binding in a display sort” value was “not found”.

As for B29, the “binding in a display sort” value was “binds (active)”.

Take B34: the “binding in a display sort” value is “not found”.

As to B37, the “binding in a display sort” value was “not found”.
